CCHFV vOTU inh = CCHFV vOTU protease inhibition; inhibition, % at 11.5 µM; Pep-AMC fluorescence; AID 651958; 370,000 compounds, 0.55% hits
Mtb bLac sens = beta-lactam sensitization of Mtb H37Rv. M. tuberculosis H37Rv growth with meropenem, percent inhibition. inhibition, % at 25 µM. 330,000 compounds, 0.27% hits; call rule not given here;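 further: growth measured after seven days incubation then overnight dye step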
FBA Mtb inh = inhibits M. tuberculosis FBA enzyme. P9WQA3. purified M. tuberculosis FBA, fluorescence read-out. inhibition, % at 1 µM. 360,000 compounds, 2.3% hits. AID 588726; in the data active means inhibition above about 27%
Target sequence (P9WQA3 whole entry, looked up): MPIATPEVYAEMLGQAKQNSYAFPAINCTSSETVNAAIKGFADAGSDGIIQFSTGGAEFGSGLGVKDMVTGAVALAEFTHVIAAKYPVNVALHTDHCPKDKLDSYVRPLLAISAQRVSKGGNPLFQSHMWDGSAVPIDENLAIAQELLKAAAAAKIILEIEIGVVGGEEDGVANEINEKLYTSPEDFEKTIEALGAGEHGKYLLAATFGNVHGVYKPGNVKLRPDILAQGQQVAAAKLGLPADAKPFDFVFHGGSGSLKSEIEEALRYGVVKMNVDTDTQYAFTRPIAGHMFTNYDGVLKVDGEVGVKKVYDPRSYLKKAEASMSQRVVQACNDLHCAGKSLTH
MazEF act = activators of E. coli MazEF toxin-antitoxin RNase; 350,000 compounds, 0.32% hits; AID 504720; FAM/BHQ RNA-DNA oligo cleavage fluorescence, 5 h; activation, % at 20 µM; P0AE70; in the data active means activation above about 50%
Target sequence (P0AE70 whole entry, looked up): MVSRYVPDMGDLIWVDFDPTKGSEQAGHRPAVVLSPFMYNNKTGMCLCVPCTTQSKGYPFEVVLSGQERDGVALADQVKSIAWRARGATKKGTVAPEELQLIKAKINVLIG
GDH-TPI inh = inhibits GDH-TPI coupling enzymes, artifact for Mtb FBA screen. GDH-TPI coupled enzyme counterscreen, NADH absorbance. inhibition, % at 4.8 µM. 360,000 compounds, 1.2% hits
Each line names hits and unclear results; the compound was inactive in the other large screens. In the library only some 4% were active in any assay of this set; here they are far more common. Unless noted, no stated cut-off is given here; in the data, active means inhibition above about 30%; inactive means the rest.

CCOC(=O)C1=C(Cc2ccc(F)cc2)C(=O)c2ccccc2C1=O	CCHFV vOTU inh 71
COc1ccc(-c2nc(C#N)c(N3CCCCC3)o2)cc1	FBA Mtb inh active
CC(=O)Nc1ccc(Nc2nc(-c3cc4ccccc4oc3=O)cs2)cc1	MazEF act 63
O=C(NCCN1CCc2ccccc2C1)Nc1ccc([N+](=O)[O-])cc1	GDH-TPI inh 40
NC(=O)C1CCN(C(=O)c2ccc(NS(=O)(=O)/C=C/c3ccccc3)cc2)CC1	none (no result: Mtb bLac sens)
COc1ccc(/C=C/C(=O)NC(=S)NNC(=O)c2ccco2)cc1	GDH-TPI inh 41
COc1ccc(-c2cc(-c3nnc(SCC(=O)NC4CCCCC4)n3N)[nH]n2)cc1	none (no result: Mtb bLac sens, FBA Mtb inh, MazEF act, GDH-TPI inh)
Oc1c(Br)cc(/C=N/NC(=S)NCc2ccco2)cc1Br	GDH-TPI inh 33
CCOC(=O)c1cc2c(nc1N)CCCC2	FBA Mtb inh 139
O=C1C(=O)N(Cc2cccnc2)C(c2cccc([N+](=O)[O-])c2)/C1=C(\O)c1ccc2c(c1)OCCO2 (centres undefined)	none
COc1cc(/C=N/Nc2nc(C)cc(C)n2)ccc1O	GDH-TPI inh 36 (no result: Mtb bLac sens)
CCOC(=O)Nc1sc2c(c1C(N)=O)CCC(C)C2 (centres undefined)	none
COc1ccc(CNc2oc(-c3cccc4ccccc34)nc2C#N)cc1	FBA Mtb inh 147.2
Cc1ccc(/C=N/NC(=O)c2cccnc2)s1	Mtb bLac sens inconclusive
COC(=O)c1c(/N=C/N(C)C)sc2c1CCN(c1ncc(C(F)(F)F)cc1Cl)C2	MazEF act 51
O=C1Nc2ccccc2S/C1=C/Nc1cccc(Cl)c1	MazEF act 58.7
Nc1nccnc1C(=O)OCC(=O)C12CC3CC(CC(C3)C1)C2	FBA Mtb inh 127.2
c1ccc(-c2ccc(-c3ccccn3)s2)nc1	FBA Mtb inh active
COc1ccc(/C=C/C(=O)NC(=S)NNC(=O)c2ccco2)cc1OC	none
O=c1[nH]c(SCc2nc3c(cnn3-c3ccccc3)c(=O)[nH]2)nc2ccccc12	MazEF act 50 (no result: Mtb bLac sens)
C[n+]1ccccc1/C=C/c1ccc(C#N)cc1	none
O=[N+]([O-])c1ccc(C=CC=Cc2ccccc2)cc1	MazEF act 68.0 (no result: Mtb bLac sens)
CC(=O)CC[C@H]1CC[C@]2(CCCN(Cc3nccn3C)C2)O1	none (no result: Mtb bLac sens, FBA Mtb inh, MazEF act, GDH-TPI inh)
COc1ccc(C(=O)c2cnc(/N=C/N(C)C)s2)cc1	GDH-TPI inh 33
O=C1NC(=Nc2cccc(O)c2)S/C1=C\c1cccc([N+](=O)[O-])c1	GDH-TPI inh 32
O=C(CCNC(=O)c1ccc([N+](=O)[O-])cc1)Nc1nc2ccccc2[nH]1	none (no result: Mtb bLac sens)
Cc1cc(NCCCOC(C)C)n2c(nc3ccccc32)c1C#N	FBA Mtb inh 190
Cc1ccc(S(=O)(=O)NC(C(=O)Oc2ccc3c(C)c(Cl)c(=O)oc3c2)c2ccccc2)cc1 (centres undefined)	FBA Mtb inh active
O=C(c1ccccc1)N1CC[C@H]2[C@H](CCCN2Cc2ccccc2)C1	none (no result: Mtb bLac sens, FBA Mtb inh, MazEF act, GDH-TPI inh)
Nc1nonc1-n1nnc(C(=O)N/N=C/c2ccc(OCc3ccccc3)cc2)c1COc1ccc(F)cc1	none
COCCCNC(=S)N/N=C/c1ccc(N(C)C)cc1	FBA Mtb inh 48.1
Cc1ccc(/C=N/NC(=O)c2nnn(-c3nonc3N)c2CN(C)C)o1	none
Cc1cc(=O)[nH]c(N/N=C/c2cc(C)n(-c3ccccc3)c2C)n1	GDH-TPI inh 43
O=C(N=Nc1c(O)[nH]c2ccccc12)c1ccccc1NS(=O)(=O)c1cccs1	GDH-TPI inh 34
COC(=O)C1CN(C2CC2)CCS(=O)(=O)N1Cc1cn(Cc2ccccc2)nn1 (centres undefined)	none (no result: Mtb bLac sens, FBA Mtb inh, MazEF act, GDH-TPI inh)
O=C(NCCCN1CCOCC1)c1cc2ccccc2cc1O	none
CCc1nc(-c2ccc(-c3ccc(OC)cc3)nc2OC)no1	FBA Mtb inh 152
CC(C)C[C@H]1COc2cccc(F)c2S(=O)(=O)N1Cc1cn(Cc2ccc(C(F)(F)F)cc2)nn1	none (no result: Mtb bLac sens, FBA Mtb inh, MazEF act, GDH-TPI inh)
CCOC(=O)C(/C=C(\C#N)C(=O)OCC)=C(/N)N1CCN(c2ccc(OC)cc2)CC1	GDH-TPI inh 57
O=C(O)c1cccc(Cn2c(Cl)c(/C=N/NC(=O)c3ccccc3Cl)sc2=O)c1	GDH-TPI inh 41.2
COC(=O)[C@]12C[C@H](CC(=O)N3CCCCC3)C(=O)N(Cc3ccccc3)C1=C[C@H](C(C)(C)C)O[C@@H]2C	none (no result: Mtb bLac sens, FBA Mtb inh, MazEF act, GDH-TPI inh)
Cc1ccc(/C=C(\C#N)C(=O)Nc2c(C)cccc2C)s1	GDH-TPI inh 45
CC(C)(C)c1ccc(-c2nc(C#N)c(NCc3ccncc3)o2)cc1	none
Cc1c(O)c(=O)c2ccccc2n1C	FBA Mtb inh 149.9
CCOC(=O)N1CCN(c2c(Nc3ccc4c(c3)OCCO4)c(=O)c2=O)CC1	GDH-TPI inh 42
C[C@H](CCC(=O)N(c1ccccc1)c1ccccc1)CC1CCCCC1	none (no result: Mtb bLac sens, FBA Mtb inh, MazEF act, GDH-TPI inh)
O=C1NC(=Nc2cccc(O)c2)S/C1=C\c1cccnc1	none
c1ccc(CN2CN=C(Nc3nc4ccccc4s3)NC2)cc1	MazEF act 55.5
COC(=O)[C@]12C[C@H](CC(=O)NCC34CC5CC(CC(C5)C3)C4)C(=O)N(Cc3ccco3)C1=C[C@H](C1CCCC1)O[C@@H]2C	none (no result: Mtb bLac sens, FBA Mtb inh, MazEF act, GDH-TPI inh)
COc1ccccc1C(=O)Nc1ccc2c(C)cc(=O)oc2c1	none
Cc1cc(C)n2nc(SCc3ccccc3F)nc2n1	FBA Mtb inh active
Cc1cccc(-c2cccc3nccn23)c1	FBA Mtb inh active (no result: Mtb bLac sens, MazEF act)
CC(C)CNS(=O)(=O)CC1NCc2cc3c(cc21)OCO3 (centres undefined)	none (no result: Mtb bLac sens, FBA Mtb inh, MazEF act, GDH-TPI inh)
CCOc1ccc(/C=N/NC(=S)NC2CC3CC2C2C=CCC32)cc1 (centres undefined)	none
CC1=CC(c2ccc(Cl)cc2)n2nc(NC(=O)c3ccccc3)nc2N1 (centres undefined)	none
N#C/C(=N\Nc1cc(Cl)cc(Cl)c1)c1nnc2n1CCCCC2	GDH-TPI inh 33
Cn1c(-c2ccsc2)c(-c2cccs2)c2cc(-c3ccc4cc[nH]c4c3)ccc21	GDH-TPI inh 35.2
O=C(OC12CCCN(C1)/C(=C/c1cccc(Cl)c1)C2)C1CCCC1 (centres undefined)	none (no result: Mtb bLac sens, FBA Mtb inh, MazEF act, GDH-TPI inh)
Cc1cc(NC(=O)CSC2=NS(=O)(=O)c3cc(F)ccc3N2)no1	none
CC1(CC(=O)N/N=C/c2ccc(-c3ccc(Cl)cc3)o2)OCCO1	GDH-TPI inh 55
Cc1ccc(NC(=O)CN2C(=O)N/C(=C\c3ccco3)C2=O)cc1	GDH-TPI inh 34
CC(=NNc1ccccc1)C(C)=NNc1ccccc1	none (no result: Mtb bLac sens)
O=C(CSc1ccsc1[N+](=O)[O-])NCCc1ccccc1	FBA Mtb inh active
